Where a name gives a salt, the structure may show the parent alone.
system: Clostridium sporogenes DSM 1664; test: fold change of Tryptamine concentration vs plate DMSO controls (fold change (ratio)); higher = more amine produced, active = hit call of the paper (significant change in both replicates, either direction); details: incubation time: 27 h, anaerobic, 37 °C
Method in brief: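 Anaerobic mGAM cultures of four gut bacterial strains were grown at 37 °C for 27 h in 80 µL wells, starting at OD 0.1 before 1:1 dilution. Compounds were at 20 µM final (sweeteners 50 µM). Whole cultures were extracted with cold acetonitrile/methanol containing 0.1% formic acid and centrifuged. Amines were quantified by LC–triple-quadrupole MS (dynamic MRM) against external calibration curves and drift-corrected within batch. Each value is the fold change versus plate DMSO controls, averaged over 2 biological replicates.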

Fold change of Tryptamine concentration, inactive:
Cc1ccc(-c2ncc(Cl)cc2-c2ccc(S(C)(=O)=O)cc2)cn1 [Etoricoxib] (20 µM) 1.16
Clc1ccc(CO/N=C(\Cn2ccnc2)c2ccc(Cl)cc2Cl)c(Cl)c1 [Oxiconazole nitrate] (20 µM) 0.91
NCc1ccc(S(N)(=O)=O)cc1 [Mafenide hydrochloride] (20 µM) 0.888
c1ccc(-c2ccc(C(c3ccccc3)n3ccnc3)cc2)cc1 (stereo not given) [Bifonazole] (20 µM) 0.923
OC[C@H]1O[C@@H](O[C@H]2[C@H](O)[C@@H](O)[C@H](O)O[C@@H]2CO)[C@H](O)[C@@H](O)[C@H]1O [Lactose] (50 µM) 0.96
CC(CNC1CCCCC1)OC(=O)c1ccccc1 (stereo not given) [Hexylcaine hydrochloride] (20 µM) 1.03
CN(C)CCc1c[nH]c2ccc(Cn3cncn3)cc12 [Rizatriptan benzoate] (20 µM) 1
CC[N+]1(CC)CCC(=C(c2ccccc2)c2ccccc2)C1C (stereo not given) [Prifinium Bromide] (20 µM) 1.02
COc1ccc(C(=O)c2ccc(C)cc2)c(O)c1 [Mexenone] (20 µM) 1.01
CC(C)NCC(O)COc1ccc(CCOCC2CC2)cc1 (stereo not given) [Betaxolol hydrochloride] (20 µM) 0.955
COc1cc(N)cn[n+]1-c1ccccc1 [Amezinium metilsulfate] (20 µM) 1.05
C[C@H](NCc1ccc(OCc2cccc(F)c2)cc1)C(N)=O [Safinamide] (20 µM) 1.03
CC#C[C@]1(O)CC[C@H]2[C@@H]3CCC4=CC(=O)CCC4=C3[C@@H](c3ccc(N(C)C)cc3)C[C@@]21C [Mifepristone] (20 µM) 0.911
O=C1CCC(N2C(=O)c3ccccc3C2=O)C(=O)N1 (stereo not given) [Thalidomide] (20 µM) 1
CCCC(=O)Nc1ncnc2c1ncn2[C@@H]1O[C@@H]2COP(=O)(O)O[C@H]2[C@H]1OC(=O)CCC [Bucladesine sodium salt] (20 µM) 0.976
CCOC(=O)C1=C[C@@H](OC(CC)CC)[C@H](NC(C)=O)[C@@H](N)C1 [Oseltamivir phosphate] (20 µM) 1.05
Brc1c(NC2=NCCN2)ccc2nccnc12 [Brimonidine L-tartrate] (20 µM) 1.07
CC(C)(C)NC[C@H](O)COc1nsnc1N1CCOCC1 [Timolol maleate salt] (20 µM) 1.03
O=C(CCCN1CCC(O)(c2ccc(Cl)cc2)CC1)c1ccc(F)cc1 [Haloperidol] (20 µM) 1.05
OC[C@@H](O)[C@H](O)[C@@H](O)CO [Xylitol] (50 µM) 1.06
Cc1cnc(C(=O)NCCc2ccc(S(=O)(=O)NC(=O)NC3CCCCC3)cc2)cn1 [Glipizide] (20 µM) 1.01
Fc1ccc([C@@H]2CCNC[C@H]2COc2ccc3c(c2)OCO3)cc1 [Paroxetine hydrochloride] (20 µM) 0.925
Nc1nnc(-c2cccc(Cl)c2Cl)c(N)n1 [Lamotrigine] (20 µM) 1.03
Cc1c(Nc2ncccc2C(=O)O)cccc1C(F)(F)F [Flunixin meglumine] (20 µM) 1.03
COc1c(O)cc2c(c1O)[C@@H]1O[C@H](CO)[C@@H](O)[C@H](O)[C@H]1OC2=O [Bergenin] (20 µM) 1.01
Nc1c(CC(=O)O)cccc1C(=O)c1ccc(Br)cc1 [Bromfenac] (20 µM) 1.01
CNC[C@H](O)[C@@H](O)[C@H](O)[C@H](O)CO [Meglumine] (20 µM) 1.04
O=C(Nc1ccc([N+](=O)[O-])cc1Cl)c1cc(Cl)ccc1O [Niclosamide] (20 µM) 1.02
CN1CCN2c3ncccc3Cc3ccccc3C2C1 (stereo not given) [Mirtazapine] (20 µM) 1.12

Fold change of Tryptamine concentration, active:
Oc1c(Cl)cc(Cl)c(Cl)c1Cc1c(O)c(Cl)cc(Cl)c1Cl (20 µM) 0.00872
